These results are taken from PMC7862700, “An all-to-all approach to the identification of sequence-specific readers for epigenetic DNA modifications on cytosine”.

Common to all, as to assay: DAPPL (digital affinity profiling via proximity ligation, sequencing); 10 mM Tris-HCl pH 7.5, 50 mM NaCl, 1 mM DTT, 4% glycerol, room temperature, 30 min; GST-TFs on glutathione beads, 16-mer random dsDNA library, 0.1% formaldehyde crosslink after washing; high values mean tight binding
The target in one assay is T1, FEV (Homo sapiens, UniProt Q99581 1-238).
T1 sequence: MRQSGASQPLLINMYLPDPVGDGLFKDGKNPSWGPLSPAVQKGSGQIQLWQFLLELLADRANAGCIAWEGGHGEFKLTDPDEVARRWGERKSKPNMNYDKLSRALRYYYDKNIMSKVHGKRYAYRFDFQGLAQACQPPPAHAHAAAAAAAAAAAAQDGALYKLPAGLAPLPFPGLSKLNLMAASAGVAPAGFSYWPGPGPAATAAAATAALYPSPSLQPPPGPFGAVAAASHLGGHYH
The note with it: protein: recombinant; tags: N-terminal GST; dsDNA, one strand shown. In a few lines:
(§1)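 Binding signal is defined as a hexamer's read frequency for one factor over its frequency for the tag-only sample. To obtain reads, GST-fused human transcription factors were expressed in yeast, captured on glutathione beads, barcoded with DNA and pooled with that sample. Pools met 200 nmole of a 16-mer random double-stranded DNA library in Tris/NaCl/DTT/glycerol buffer for 30 min at room temperature before washing, 0.1% formaldehyde crosslinking, proximity ligation (BsaI/T4 ligase, 1 h, 37 °C), PCR and Illumina NextSeq500 sequencing.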

A further assay has as its target ETV5 (Homo sapiens, UniProt P41161 1-510). The note with it: protein: recombinant; tags: N-terminal GST; dsDNA, one strand shown. In a few lines: as §1
For a further assay, the target named is HSF1 (Homo sapiens, UniProt Q00613 1-529). The conditions noted are these: protein: recombinant; tags: N-terminal GST; chain copies: 3; dsDNA, one strand shown. A digest of the protocol:
as §1

A further assay addresses T2, SPIC (Homo sapiens, UniProt Q8N5J4 1-248).
T2 sequence: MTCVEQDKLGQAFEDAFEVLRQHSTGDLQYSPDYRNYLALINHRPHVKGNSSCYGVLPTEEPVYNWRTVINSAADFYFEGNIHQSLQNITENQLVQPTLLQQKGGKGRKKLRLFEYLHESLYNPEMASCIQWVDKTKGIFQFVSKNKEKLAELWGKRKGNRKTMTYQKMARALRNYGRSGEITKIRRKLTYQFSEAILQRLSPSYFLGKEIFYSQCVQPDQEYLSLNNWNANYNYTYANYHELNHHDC
The note with it: protein: recombinant; tags: N-terminal GST; dsDNA, one strand shown. A digest of the protocol:
as §1

A further assay has as its target ELF4 (Homo sapiens, UniProt Q99607 1-663). The note with it: protein: recombinant; tags: N-terminal GST; dsDNA, one strand shown. In a few lines:
as §1

In the next assay the target is T3, ELK4 (Homo sapiens, UniProt P28324-2 1-405).
T3 sequence: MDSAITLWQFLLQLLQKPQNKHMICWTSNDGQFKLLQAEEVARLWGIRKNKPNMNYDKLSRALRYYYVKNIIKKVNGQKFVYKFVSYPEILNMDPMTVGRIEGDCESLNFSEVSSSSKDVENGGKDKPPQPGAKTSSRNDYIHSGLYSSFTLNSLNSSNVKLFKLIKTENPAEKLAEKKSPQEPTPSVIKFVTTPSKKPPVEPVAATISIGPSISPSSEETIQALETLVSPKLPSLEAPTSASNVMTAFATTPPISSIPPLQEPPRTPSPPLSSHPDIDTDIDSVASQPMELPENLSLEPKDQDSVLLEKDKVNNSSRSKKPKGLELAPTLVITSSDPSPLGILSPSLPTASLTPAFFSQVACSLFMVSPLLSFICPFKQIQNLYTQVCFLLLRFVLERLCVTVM
The conditions noted are these: protein: recombinant; tags: N-terminal GST; dsDNA, one strand shown. A digest of the protocol:
as §1

In the next assay the target is T4, ETV2 (Homo sapiens, UniProt O00321 1-342).
T4 sequence: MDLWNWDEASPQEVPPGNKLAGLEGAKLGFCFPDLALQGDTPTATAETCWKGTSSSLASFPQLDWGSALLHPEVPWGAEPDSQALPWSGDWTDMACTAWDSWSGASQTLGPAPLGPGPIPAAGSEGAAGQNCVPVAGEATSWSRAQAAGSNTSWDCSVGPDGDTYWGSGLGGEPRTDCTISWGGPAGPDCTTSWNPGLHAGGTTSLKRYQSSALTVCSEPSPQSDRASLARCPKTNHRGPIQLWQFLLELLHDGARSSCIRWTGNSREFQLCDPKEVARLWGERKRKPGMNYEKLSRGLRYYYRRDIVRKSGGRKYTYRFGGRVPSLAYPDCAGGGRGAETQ
The conditions noted are these: protein: recombinant; tags: N-terminal GST; dsDNA, one strand shown. In a few lines:
as §1

In a further assay the target is T5, ELF3 (Homo sapiens, UniProt P78545 1-371).
T5 sequence: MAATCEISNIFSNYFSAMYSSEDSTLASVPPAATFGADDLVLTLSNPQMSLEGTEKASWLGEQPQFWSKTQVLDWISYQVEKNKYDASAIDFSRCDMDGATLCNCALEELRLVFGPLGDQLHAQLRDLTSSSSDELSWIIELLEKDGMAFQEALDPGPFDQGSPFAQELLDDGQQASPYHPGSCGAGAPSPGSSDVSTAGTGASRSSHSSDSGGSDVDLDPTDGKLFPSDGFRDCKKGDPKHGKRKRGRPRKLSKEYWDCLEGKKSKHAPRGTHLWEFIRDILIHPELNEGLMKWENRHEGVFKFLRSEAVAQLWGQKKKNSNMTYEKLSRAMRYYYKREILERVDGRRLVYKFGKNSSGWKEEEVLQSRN
The note with it: protein: recombinant; tags: N-terminal GST; dsDNA, one strand shown. In a few lines: as §1

In another assay the target is CRX (Homo sapiens, UniProt O43186 1-299). The note with it: protein: recombinant; tags: N-terminal GST; dsDNA, one strand shown. In a few lines: as §1
CRX, sequence (O43186 whole entry): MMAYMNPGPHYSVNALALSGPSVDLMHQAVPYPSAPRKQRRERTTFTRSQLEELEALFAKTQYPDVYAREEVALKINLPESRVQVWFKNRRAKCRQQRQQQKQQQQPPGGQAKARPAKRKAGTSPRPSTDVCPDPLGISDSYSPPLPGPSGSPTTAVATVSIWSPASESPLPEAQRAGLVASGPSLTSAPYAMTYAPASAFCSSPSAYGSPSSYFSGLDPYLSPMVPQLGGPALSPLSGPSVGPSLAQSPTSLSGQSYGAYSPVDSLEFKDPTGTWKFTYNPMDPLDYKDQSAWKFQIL
For a further assay, the target named is ETV1 (Homo sapiens, UniProt P50549 1-477). The note with it: protein: recombinant; tags: N-terminal GST; dsDNA, one strand shown. In a few lines: as §1
ETV1, sequence (P50549 whole entry): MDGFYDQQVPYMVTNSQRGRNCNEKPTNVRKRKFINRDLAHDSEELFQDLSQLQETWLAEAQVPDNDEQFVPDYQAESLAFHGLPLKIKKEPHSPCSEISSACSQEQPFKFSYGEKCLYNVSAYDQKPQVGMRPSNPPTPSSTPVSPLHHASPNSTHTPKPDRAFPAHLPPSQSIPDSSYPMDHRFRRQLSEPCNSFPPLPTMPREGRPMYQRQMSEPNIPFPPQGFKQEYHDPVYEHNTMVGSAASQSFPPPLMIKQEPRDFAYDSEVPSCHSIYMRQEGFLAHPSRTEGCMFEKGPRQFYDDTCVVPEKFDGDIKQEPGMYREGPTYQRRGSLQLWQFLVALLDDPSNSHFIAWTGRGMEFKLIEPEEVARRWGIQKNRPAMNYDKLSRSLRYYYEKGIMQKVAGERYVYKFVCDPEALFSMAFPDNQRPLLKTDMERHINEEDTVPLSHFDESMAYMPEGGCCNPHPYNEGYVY
The next assay has as its target T6, ERF (Homo sapiens, UniProt P50548 1-548).
T6 sequence: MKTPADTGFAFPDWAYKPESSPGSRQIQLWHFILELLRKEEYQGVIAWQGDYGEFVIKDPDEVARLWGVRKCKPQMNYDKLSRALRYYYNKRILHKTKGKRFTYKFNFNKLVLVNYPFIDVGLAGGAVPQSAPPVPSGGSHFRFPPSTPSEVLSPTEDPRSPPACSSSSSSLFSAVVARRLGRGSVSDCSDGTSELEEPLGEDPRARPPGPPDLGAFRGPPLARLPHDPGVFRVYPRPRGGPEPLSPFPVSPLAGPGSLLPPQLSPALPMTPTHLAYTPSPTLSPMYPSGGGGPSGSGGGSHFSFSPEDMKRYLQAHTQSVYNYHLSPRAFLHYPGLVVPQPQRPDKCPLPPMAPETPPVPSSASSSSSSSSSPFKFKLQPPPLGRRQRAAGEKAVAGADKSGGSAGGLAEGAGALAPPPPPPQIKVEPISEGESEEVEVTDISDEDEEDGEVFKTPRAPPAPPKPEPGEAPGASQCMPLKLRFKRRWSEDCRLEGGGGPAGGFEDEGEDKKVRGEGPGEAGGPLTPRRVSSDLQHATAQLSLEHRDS
The conditions noted are these: protein: recombinant; tags: N-terminal GST; dsDNA, one strand shown. In a few lines:
as §1

A further assay deals with T7, ETV3L (Homo sapiens, UniProt Q6ZN32 1-361).
T7 sequence: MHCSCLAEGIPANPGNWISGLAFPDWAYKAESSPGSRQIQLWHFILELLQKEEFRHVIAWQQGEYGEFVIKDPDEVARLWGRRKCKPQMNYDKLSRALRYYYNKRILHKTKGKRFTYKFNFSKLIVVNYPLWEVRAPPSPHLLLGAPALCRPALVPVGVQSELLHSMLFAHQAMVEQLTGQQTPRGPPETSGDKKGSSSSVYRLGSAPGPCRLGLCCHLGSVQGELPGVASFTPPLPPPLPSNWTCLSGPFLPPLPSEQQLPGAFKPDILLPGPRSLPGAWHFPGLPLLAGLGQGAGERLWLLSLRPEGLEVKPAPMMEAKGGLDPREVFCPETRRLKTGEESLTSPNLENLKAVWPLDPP
The note with it: protein: recombinant; tags: N-terminal GST; dsDNA, one strand shown. In a few lines: as §1

A further assay has as its target T8, ETS2 (Homo sapiens, UniProt P15036 1-469).
T8 sequence: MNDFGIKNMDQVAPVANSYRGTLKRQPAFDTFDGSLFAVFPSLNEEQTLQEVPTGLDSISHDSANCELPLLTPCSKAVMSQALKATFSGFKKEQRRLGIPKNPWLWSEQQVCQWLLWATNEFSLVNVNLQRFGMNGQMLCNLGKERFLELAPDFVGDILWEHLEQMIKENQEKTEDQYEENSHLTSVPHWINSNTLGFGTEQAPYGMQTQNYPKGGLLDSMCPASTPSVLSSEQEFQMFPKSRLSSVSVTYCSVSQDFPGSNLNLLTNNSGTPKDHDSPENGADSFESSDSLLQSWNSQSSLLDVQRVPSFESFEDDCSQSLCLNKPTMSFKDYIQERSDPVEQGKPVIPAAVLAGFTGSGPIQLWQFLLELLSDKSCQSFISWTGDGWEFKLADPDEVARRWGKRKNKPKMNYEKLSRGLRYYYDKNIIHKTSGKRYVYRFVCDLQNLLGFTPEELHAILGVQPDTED
The conditions noted are these: protein: recombinant; tags: N-terminal GST; dsDNA, one strand shown. In a few lines:
as §1

Another assay concerns the target T9, SPDEF (Homo sapiens, UniProt O95238 1-335).
T9 sequence: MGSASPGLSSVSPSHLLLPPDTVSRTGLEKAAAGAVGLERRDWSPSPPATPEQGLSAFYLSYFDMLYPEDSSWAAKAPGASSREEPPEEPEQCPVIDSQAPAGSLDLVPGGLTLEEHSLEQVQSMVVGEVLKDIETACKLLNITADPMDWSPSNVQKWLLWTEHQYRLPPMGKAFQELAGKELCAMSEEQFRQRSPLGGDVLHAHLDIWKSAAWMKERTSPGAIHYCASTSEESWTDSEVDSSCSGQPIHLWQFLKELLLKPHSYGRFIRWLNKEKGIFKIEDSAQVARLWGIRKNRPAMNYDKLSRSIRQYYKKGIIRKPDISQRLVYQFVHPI
The note with it: protein: recombinant; tags: N-terminal GST; dsDNA, one strand shown. A digest of the protocol:
as §1

Another assay deals with T10, ETV7 (Homo sapiens, UniProt Q9Y603 1-341).
T10 sequence: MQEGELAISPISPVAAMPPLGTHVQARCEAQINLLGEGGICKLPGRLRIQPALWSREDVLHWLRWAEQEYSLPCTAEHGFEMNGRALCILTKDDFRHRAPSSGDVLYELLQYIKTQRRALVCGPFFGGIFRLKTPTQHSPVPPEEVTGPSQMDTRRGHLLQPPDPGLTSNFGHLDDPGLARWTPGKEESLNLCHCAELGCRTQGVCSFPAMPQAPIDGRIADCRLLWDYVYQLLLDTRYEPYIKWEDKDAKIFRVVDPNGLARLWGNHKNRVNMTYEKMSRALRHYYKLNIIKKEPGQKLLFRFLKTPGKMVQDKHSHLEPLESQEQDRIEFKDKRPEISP
The conditions noted are these: protein: recombinant; tags: N-terminal GST; dsDNA, one strand shown. In a few lines:
as §1

Another assay has as its target T11, ELF5 (Homo sapiens, UniProt Q9UKW6-2 1-255).
T11 sequence: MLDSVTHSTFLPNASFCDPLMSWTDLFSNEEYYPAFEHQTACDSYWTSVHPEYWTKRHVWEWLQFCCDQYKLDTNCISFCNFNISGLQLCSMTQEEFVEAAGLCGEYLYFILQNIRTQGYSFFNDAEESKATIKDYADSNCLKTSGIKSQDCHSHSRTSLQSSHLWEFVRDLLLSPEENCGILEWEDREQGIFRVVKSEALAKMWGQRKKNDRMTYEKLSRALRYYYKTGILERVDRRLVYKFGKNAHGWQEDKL
The conditions noted are these: protein: recombinant; tags: N-terminal GST; dsDNA, one strand shown. A digest of the protocol:
as §1

A further assay addresses T12, ETV3 (Homo sapiens, UniProt P41162-2 1-143).
T12 sequence: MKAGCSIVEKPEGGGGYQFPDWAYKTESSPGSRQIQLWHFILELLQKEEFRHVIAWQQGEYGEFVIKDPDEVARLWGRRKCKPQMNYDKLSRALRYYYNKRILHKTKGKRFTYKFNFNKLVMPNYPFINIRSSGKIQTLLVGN
The note with it: protein: recombinant; tags: N-terminal GST; dsDNA, one strand shown. In a few lines:
as §1

The target of another assay is ETV6 (Homo sapiens, UniProt P41212 1-452). The conditions noted are these: protein: recombinant; tags: N-terminal GST; dsDNA, one strand shown. A digest of the protocol:
as §1

ETV6, sequence (P41212 whole entry): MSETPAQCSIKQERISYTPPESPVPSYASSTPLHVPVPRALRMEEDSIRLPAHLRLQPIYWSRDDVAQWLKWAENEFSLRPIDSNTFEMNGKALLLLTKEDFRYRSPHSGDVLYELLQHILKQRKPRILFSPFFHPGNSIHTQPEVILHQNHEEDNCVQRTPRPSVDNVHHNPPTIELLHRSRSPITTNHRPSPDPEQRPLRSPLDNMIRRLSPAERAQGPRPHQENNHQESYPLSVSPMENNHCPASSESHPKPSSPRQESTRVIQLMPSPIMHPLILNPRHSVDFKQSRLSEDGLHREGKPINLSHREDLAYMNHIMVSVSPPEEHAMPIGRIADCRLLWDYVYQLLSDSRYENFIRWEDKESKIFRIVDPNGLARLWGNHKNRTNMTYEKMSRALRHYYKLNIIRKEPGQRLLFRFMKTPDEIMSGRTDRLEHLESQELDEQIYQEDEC
ETV5, sequence (P41161 whole entry): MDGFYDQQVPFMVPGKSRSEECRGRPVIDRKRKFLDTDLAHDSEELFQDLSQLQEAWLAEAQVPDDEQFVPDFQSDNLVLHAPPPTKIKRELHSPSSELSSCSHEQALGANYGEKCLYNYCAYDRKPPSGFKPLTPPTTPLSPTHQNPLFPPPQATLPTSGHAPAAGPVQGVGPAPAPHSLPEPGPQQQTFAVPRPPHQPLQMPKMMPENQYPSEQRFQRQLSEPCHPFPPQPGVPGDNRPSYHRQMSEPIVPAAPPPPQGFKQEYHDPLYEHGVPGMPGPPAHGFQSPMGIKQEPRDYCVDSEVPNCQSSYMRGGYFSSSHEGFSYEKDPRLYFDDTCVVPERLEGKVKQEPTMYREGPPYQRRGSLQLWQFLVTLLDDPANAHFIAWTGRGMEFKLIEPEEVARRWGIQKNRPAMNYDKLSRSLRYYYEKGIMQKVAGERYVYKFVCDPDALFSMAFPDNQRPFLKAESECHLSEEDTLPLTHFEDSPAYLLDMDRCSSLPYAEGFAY
HSF1, sequence (Q00613 whole entry): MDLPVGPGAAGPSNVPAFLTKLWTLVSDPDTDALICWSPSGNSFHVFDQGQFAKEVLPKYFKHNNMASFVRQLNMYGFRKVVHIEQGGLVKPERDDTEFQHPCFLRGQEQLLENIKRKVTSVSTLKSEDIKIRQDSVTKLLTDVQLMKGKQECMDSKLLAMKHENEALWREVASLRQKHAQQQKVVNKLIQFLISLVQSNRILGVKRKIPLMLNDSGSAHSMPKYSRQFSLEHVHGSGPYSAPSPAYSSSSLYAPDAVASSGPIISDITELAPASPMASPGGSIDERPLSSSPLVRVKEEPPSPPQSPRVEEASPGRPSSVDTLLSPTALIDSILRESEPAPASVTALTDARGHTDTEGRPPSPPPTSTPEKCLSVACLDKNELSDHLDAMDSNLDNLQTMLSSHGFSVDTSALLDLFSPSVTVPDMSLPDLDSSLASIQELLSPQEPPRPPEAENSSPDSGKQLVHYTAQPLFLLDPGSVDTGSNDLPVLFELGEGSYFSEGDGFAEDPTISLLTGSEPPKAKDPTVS
ELF4, sequence (Q99607 whole entry): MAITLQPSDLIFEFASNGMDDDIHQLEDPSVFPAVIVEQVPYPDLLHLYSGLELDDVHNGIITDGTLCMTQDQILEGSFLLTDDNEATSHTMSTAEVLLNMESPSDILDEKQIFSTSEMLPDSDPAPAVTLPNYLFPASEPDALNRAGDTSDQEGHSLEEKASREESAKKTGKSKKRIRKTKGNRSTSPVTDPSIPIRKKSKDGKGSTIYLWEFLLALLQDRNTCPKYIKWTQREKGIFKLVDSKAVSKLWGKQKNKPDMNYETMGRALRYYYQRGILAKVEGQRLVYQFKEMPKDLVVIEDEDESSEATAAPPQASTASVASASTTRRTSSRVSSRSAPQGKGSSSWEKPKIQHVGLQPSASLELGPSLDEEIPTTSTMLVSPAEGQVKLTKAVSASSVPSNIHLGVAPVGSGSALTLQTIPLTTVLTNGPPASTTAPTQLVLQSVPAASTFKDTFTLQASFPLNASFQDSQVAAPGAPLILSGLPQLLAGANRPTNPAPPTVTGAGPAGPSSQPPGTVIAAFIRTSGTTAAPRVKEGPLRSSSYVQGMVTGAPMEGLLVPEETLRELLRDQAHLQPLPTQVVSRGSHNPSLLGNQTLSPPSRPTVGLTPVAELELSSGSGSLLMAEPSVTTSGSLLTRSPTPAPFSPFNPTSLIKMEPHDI

As for ACATCT, the binding signal in the assay with FEV was 1.29 fold enrichment (6-mer frequency, TF over GST control); in the assay with ETV5, 1.31 fold enrichment (6-mer frequency, TF over GST control); with HSF1, 1.36 fold enrichment (6-mer frequency, TF over GST control); in the assay with SPIC it was 1.43 fold enrichment (6-mer frequency, TF over GST control); with ELF4, 1.29 fold enrichment (6-mer frequency, TF over GST control); with ELK4, 1.4 fold enrichment (6-mer frequency, TF over GST control). The binding signal is 1.29 fold enrichment (6-mer frequency, TF over GST control) in the assay with ETV2; 1.4 fold enrichment (6-mer frequency, TF over GST control) with ELF3; 1.19 fold enrichment (6-mer frequency, TF over GST control) in the assay with CRX; 1.32 fold enrichment (6-mer frequency, TF over GST control) with ETV1; 1.24 fold enrichment (6-mer frequency, TF over GST control) in the assay with ERF; 1.24 fold enrichment (6-mer frequency, TF over GST control) in the assay with ETV3L. For the same sequence, the binding signal was 1.27 fold enrichment (6-mer frequency, TF over GST control) in the assay with ETS2; 1.26 fold enrichment (6-mer frequency, TF over GST control) in the assay with SPDEF; 1.49 fold enrichment (6-mer frequency, TF over GST control) with ETV7; 1.3 fold enrichment (6-mer frequency, TF over GST control) with ELF5; 1.17 fold enrichment (6-mer frequency, TF over GST control) with ETV3; 1.29 fold enrichment (6-mer frequency, TF over GST control) with ETV6.
